Shown are actives, neighbours in structure and some others; about 2.1% of the full set was active somewhere.
Shn3 inh set2: reduction of Shn3 3'UTR firefly luciferase signal, primary screen, Schnurri-3 inhibitor project, cell-based, Clone20 osteoblasts, set 2. Clone20 osteoblast Shn3 3'UTR firefly luciferase, 24 h. inhibition, % at 12.5 µM. hit rate 0.52% among 360,000. AID 588674, 2011;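 active = mean inhibition of at least 75% with every replicate also reaching 75%; inconclusive = mean inhibition at least 75% but some replicate below; inactive = mean inhibition below 75%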;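 also: 0% = median of neutral control wells and 100% = pilot-screen positive control compound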
TRPM1 prom inh: inhibitors of MITF-dependent TRPM1 promoter reporter, primary screen, cell-based, SK-MEL-5, single point, luciferase; SK-MEL-5 TRPM1 promoter luciferase, 24 h; inhibition, % at 12.5 µM; hit rate 0.83% among 330,000;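 active = mean inhibition across replicates of 60% or more, whatever share of single replicates reaches that level; inconclusive = some that reach 60%, reason not given; inactive = mean inhibition across replicates below 60%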
aSyn 5UTR inh: MLPCN primary screen, SNCA 5' untranslated region | alpha-synuclein 5'UTR reporter, inhibitor activity | inhibition, % (tested at 7.5 µM) | hit rate 0.82% among 300,000 | AID 1813, 2009; in the data active = inhibition above about 60%; inconclusive = no clear call, values can overlap the other calls;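 also: H4 neuroglioblastoma cells stably carrying SNCA 5'UTR luciferase fusion; 0% = DMSO wells and 100% = positive control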
LMP1 NFkB inh: EBV LMP1-driven NF-kappaB luciferase reporter inhibitors, primary screen, cell-based, luminescence, single point; inhibition, % at 12.5 µM; hit rate 0.69% among 350,000; LMP1-induced NF-kappaB luciferase reporter cells; AID 504558, 2011; in the data active = inhibition above about 41%; inconclusive = no clear call, values can overlap the other calls;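 also: 0% = neutral control wells and 100% = reference inhibitor control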
PAX8 inh HTS: inhibitors of PAX8-driven TPO luciferase reporter, primary screen, RMG-I cells, single concentration. SteadyGlo, 24 h. inhibition, % at 12.6 µM. hit rate 1.2% among 360,000. AID 652154, 2013;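 active = mean replicate inhibition at least 60% with every replicate also reaching 60%; inconclusive = only one of the two criteria is met; inactive = mean below 60% and not all replicates reaching 60%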;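 also: luciferase light reporting Pax8 driven TPO promoter activity; plate controls were median of neutral control wells for no effect and mitoxantrone controls for full effect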
* hit, by the source's call; ? = inconclusive; · = no result given.

SMILES	Shn3 inh set2	TRPM1 prom inh	aSyn 5UTR inh	LMP1 NFkB inh	PAX8 inh HTS
COc1ccc(CN2Cc3cc(-c4ccccc4)ccc3-n3nncc3C2)cc1	-16	·	·	·	-9
O=c1[nH]c(=S)[nH]c(O)c1N=Nc1ccc(S(=O)(=O)N2CCc3ccccc32)cc1	-24	64*	11	6	-3
Cc1ccsc1C(=O)C1CCCN(Cc2c(C)nn(C(C)C)c2C)C1 (configuration not stated)	36	2	-18	4	13
CC(=O)OC[C@]12CCC(C)=C[C@H]1O[C@@H]1[C@H](O)[C@@H](OC(C)=O)[C@@]2(C)[C@]12CO2	99*	91*	·	74*	·
COc1cc2c(c(OC)c1OC)-c1ccc(SC)c(=O)cc1C(NC(C)=O)CC2 (configuration not stated)	-18	44	·	1	83*
COc1c(O)cc2c(c1OC)-c1ccc(OC)c(=O)cc1C(NC(C)=O)CC2 (configuration not stated)	9	34	·	-3	77*
CCC(C)C(NC(=O)CCCNC(=O)CCC(=O)OC1O[C@H]2OC3(C)CC[C@H]4[C@H](C)CCC(C1C)C24OO3)C(=O)O (some centres not stated)	87*	43	-15	-55	74*
O=P1(N(CCCl)CCCl)NCCCO1 (configuration not stated)	-7	-8	6	85*	-17
CC[C@@H](O)C[C@H]1CCC[C@@]2(C[C@@H]3OC(=O)/C=C/[C@@](C)(O)[C@@H](O)[C@H](C)[C@@H](O)[C@H](OC4CCC(N(C)C)C(C)O4)[C@@H](O)[C@](C)(O)CCCCC/C=C/[C@@H]4CC(C)(C)O[C@@]4(O)C[C@H](O2)[C@H]3C)O1 (some centres not stated)	90*	76*	·	24	?
CCOc1cc(C2NCc3ccccc3-n3cccc32)ccc1OC (configuration not stated)	11	-1	10	-2	8
CCOC(C[n+]1c(-c2ccccc2)cc(C)cc1-c1ccccc1)OCC	3	·	-5	6	67*
C[C@@H]1O[C@@H](O[C@@H]2C=C3CCC4C(CC[C@]5(C)[C@@H](c6ccc(=O)oc6)CC[C@]45O)[C@@]3(C)CC2)[C@H](O)[C@H](O)[C@H]1O (some centres not stated)	-2	82*	·	88*	110*
COC(=O)C1=C(c2cccc(C#N)c2)C[C@@H]2CC[C@H]1N2C(=O)NC1Cc2ccccc2C1	-11	-12	·	-3	-20
C[C@@H]1C(=O)O[C@H]2[C@H](O)[C@]34[C@@H]5OC(=O)[C@]3(OC3OC(=O)[C@H](O)C34[C@H](C(C)(C)C)[C@@H]5O)[C@@]12O (some centres not stated)	-12	8	·	-6	-7
O=c1[nH]c(=S)[nH]c(O)c1N=Nc1ccc(SC(F)F)cc1	-48	-17	-72	21	-105
Cc1ccccc1CN1Cc2cnnn2-c2ccccc2C1C#N (configuration not stated)	-9	98*	·	13	50
CC(=O)C1CCC2(O)C3CCC4=CC(=O)CCC4(C)C3CCC12C (configuration not stated)	-2	4	·	3	·
COc1cc2c(c(OC)c1OC)-c1ccc(O)c(=O)cc1[C@@H](N)CC2	-6	2	·	-5	·
CCC(C)NC(=O)CCC(=O)OC1O[C@H]2OC3(C)CC[C@H]4[C@H](C)CCC(C1C)C24OO3 (some centres not stated)	67	30	9	-18	40
O=[N+]([O-])c1ccc(NC2CCCC2)c2ccncc12	21	-1	?	9	·
Cc1ccc(-c2cc(-c3ccccc3)cc(-c3ccccc3)[n+]2-c2ccccc2C(=O)O)cc1	-18	46	-14	9	77*
COc1cc2c(c(OC)c1O)-c1ccc(OC)c(=O)cc1C(NC(=O)C(F)(F)F)CC2 (configuration not stated)	20	34	·	-11	80*
COc1cc2c(c(OC)c1OC)-c1ccc(C(=O)O)cc1[C@@H](NC(C)=O)CC2	16	-6	-1	1	-2
CC1CC(OC(=O)c2ccccc2)(c2ccccc2)C(C)CN1C (configuration not stated)	8	-7	-6	0	4
